# The list is not random: actives were taken first. Their share in the collection is about 4.7%.
# TRHR agonist – qHTS for Small Molecule Agonists and Allosteric Enhancers of Human TRH Receptor: Primary Screen for Agonists. 360,000 compounds, 0.18% hits. Thyrotropin-releasing hormone receptor (Homo sapiens), P34981. AID 493084, 2011. activation, % at 2 µM. TRHR cells, calcium flux fluo-8, FDSS agonist mode; also: 0% is about no effect
#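 In this calcium-flux screen, cells bearing human TRHR are dye-loaded with fluo-8, baselined for 10 cycles, then exposed to library compounds; positive kinetic calcium responses during the agonist phase mark hits, with TRH as control.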
# D1 PAM – Potentiators of Human D1 Dopamine Receptor: qHTS; D(1A) dopamine receptor (Homo sapiens), P21728; HEK293 TREx D1 cells, calcium flux, dopamine EC20 potentiation; potentiation, % at 10 µM; 360,000 compounds, 0.036% hits; AID 504651, 2011; in the data active = potentiation above about 30%; also: 0% is about no effect
# Target sequence (P21728 whole entry, looked up): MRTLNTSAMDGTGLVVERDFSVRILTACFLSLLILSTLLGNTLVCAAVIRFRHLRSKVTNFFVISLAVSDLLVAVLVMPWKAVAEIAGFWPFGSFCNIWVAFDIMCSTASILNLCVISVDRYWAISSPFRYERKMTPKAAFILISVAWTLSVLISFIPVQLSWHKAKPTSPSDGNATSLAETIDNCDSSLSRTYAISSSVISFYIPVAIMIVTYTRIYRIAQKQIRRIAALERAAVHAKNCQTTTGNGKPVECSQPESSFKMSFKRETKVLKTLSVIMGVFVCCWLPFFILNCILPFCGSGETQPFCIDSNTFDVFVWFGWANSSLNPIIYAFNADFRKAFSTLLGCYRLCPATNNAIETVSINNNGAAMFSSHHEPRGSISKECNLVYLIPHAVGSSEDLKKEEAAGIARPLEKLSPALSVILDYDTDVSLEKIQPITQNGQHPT
# D1 ag – Allosteric Agonists of the Human D1 Dopamine Receptor: qHTS. D(1A) dopamine receptor (Homo sapiens), P21728. 360,000 compounds, 1% hits. HEK293 T-REx D1 cells, calcium flux, agonist mode. activation, % at 2 µM; also: 0% is about no effect
#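 Inducible HEK293 T-REx D1 cells, force-coupled to calcium signalling, were plated at 4000 cells/well with tetracycline and held overnight at 30 C. After no-wash calcium dye loading, compound-evoked calcium rise over 180 s flagged agonists.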
# D1 antagonist – Antagonist of Human D 1 Dopamine Receptor: qHTS. activity change, negative = inhibition, % at 10 µM. 360,000 compounds, 3.2% hits. HEK293 TREx D1 cells, calcium flux, dopamine EC80; hits give low values. D(1A) dopamine receptor (Homo sapiens), P21728; in the data active = activity change below about -30%; also: % is scaled to controls: 0 for no effect and ±100 for the full control effect
#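 Using tetracycline-induced force-coupled D1 Hek293 cells and a calcium dye, signals were followed for 180 s after compound, then for 180 s after EC80 dopamine, to detect inhibitors.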
# TRHR enhancer – qHTS for Small Molecule Agonists and Allosteric Enhancers of Human TRH Receptor: Primary Screen for Enhancers; Thyrotropin-releasing hormone receptor (Homo sapiens), P34981; TRHR cells, fluo-8 calcium fluorescence, EC20 TRH enhancement; enhancement, % at 2 µM; 360,000 compounds, 0.66% hits; AID 493056, 2011; in the data active = enhancement above about 30%; also: 0% is about no effect
#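 TRHR-expressing cells loaded with fluo-8 calcium dye were read kinetically (ex 480/em 530) during compound addition, then stimulated with an EC20 of TRH (10 nM final). Enhancement of the Gq-mediated intracellular calcium response was scored.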
# Active calls of the source: *; / = not tested or not shown. Rule as the data show it, unless noted: active = activation above about 30%; inactive = the rest.
SMILES,TRHR agonist,D1 PAM,D1 ag,D1 antagonist,TRHR enhancer
CCOc1ccc(-c2cc(CCCC(=O)NCCc3ccc(OCC)c(OCC)c3)no2)cc1,0,-4,9,-33*,-9
O=C(/C=C/c1ccc(Cl)cc1)OCC(=O)c1ccc[nH]1,0,-9,4,-29,-1
COc1ccc(NS(=O)(=O)c2cccc(C(=O)N3CCN(Cc4ccc5c(c4)OCO5)CC3)c2)cc1,0,-9,6,-61*,-1
COc1ccc(-n2nc(C(=O)NCC(=O)NCC3COc4ccccc4O3)c3ccccc3c2=O)c(OC)c1 (centres undefined),0,-8,2,15,33*
CC(C)(C)S(=O)(=O)c1cnc(-c2ccc(Cl)cc2)nc1N,1,-3,2,-18,0
O=C(Nc1ccccc1)c1cc(S(=O)(=O)NCc2ccncc2)ccc1Cl,0,-5,4,-32*,-2
CCCN1CCN(CCCNC(=O)Cn2c(-c3cccs3)cc3cc(Cl)ccc32)CC1,1,-1,35*,-18,2
Nc1c(C(=O)Nc2cccc(C(F)(F)F)c2)c2ccccn2c1C(=O)c1ccccc1,0,0,0,-21,0
COc1ccc(NC(=O)Nc2nnc(N(CC(C)C)CC(C)C)s2)c(OC)c1,0,1,5,2,-10
COc1ccc(-c2ccc(NS(=O)(=O)c3ccc(NC(C)=O)cc3)cc2)nn1,1,0,1,-3,1
CCOc1ccc(NC(=O)[C@@H]2CCC(=O)N2C2OC(=O)c3ccccc32)cc1 (some centres undefined),0,-6,2,-1,23
COc1ccccc1-c1nnc(SCC(=O)NC2CCCCC2)n1C,0,-13,2,-9,-1
Cc1nc2ccccc2c2nc(N)nn12,-2,-10,0,-56*,-8
COc1ccc(OC)c(N=c2oc3cc(O)ccc3cc2C(N)=O)c1,-1,-12,0,-36*,18
COc1ccccc1NS(=O)(=O)c1ccc(Cl)c(NC(=S)NC(=O)C2CCCC2)c1,0,-3,2,-9,13
COc1cc(NC(=O)CN2C(=O)C(C)N(c3ccc(C)cc3)C2=O)cc(OC)c1 (centres undefined),0,-2,-1,8,4
CCCCN(CCCC)S(=O)(=O)c1ccc(C(=O)Nc2sc3c(c2C(N)=O)CCN(CC)C3)cc1,17,2,78*,6,28
COc1ccccc1C(CNC(=O)CNC(=O)c1ccccc1Cl)N1CCCC1 (centres undefined),2,-2,3,-45*,2
CCC(=O)Nc1sc2c(c1C(N)=O)CCN(Cc1ccccc1)C2,39*,1,166*,-11,-3
O=C(COc1ccc(S(=O)(=O)NC2CCCCC2)cc1)N1CCN(c2ccc(F)cc2)CC1,1,-8,10,-30*,-1
COc1ccc2ncc3c(-c4ccccc4)nn(-c4ccc(C)c(C)c4)c3c2c1,-1,-1,-2,-4,14
O=C(O)CCCCCCCCCCCNC(=O)NC12CC3CC(CC(C3)C1)C2,0,3,0,7,3
COc1ccccc1N(CC(=O)NCCSCc1ccccc1)S(C)(=O)=O,-1,-3,1,-16,0
COc1cc2nc(NCCC(C)C)n3nc(-c4ccccc4)nc3c2cc1OC,0,-4,0,-10,-6
CC1=C(c2ccc(C(C)C)cc2)S(=O)(=O)N=C1N1CCC(C(=O)Nc2ccc(C)cc2)CC1,0,1,5,47,-9
SMILES,TRHR agonist,D1 PAM,D1 ag,D1 antagonist,TRHR enhancer
C=Cc1ccc(CN2C(=O)N(c3cccc(Cl)c3)S(=O)(=O)c3ccccc32)cc1,1,-4,3,-92*,0
Cc1nnc(NC(=O)CSc2ncnc3c2cnn3-c2ccccc2C)s1,0,-4,3,-5,6
COc1ccc(CCNC(=O)[C@H](CC(C)C)NC(=O)N2CCn3c2nc2ccccc23)cc1OC,0,-7,1,-9,-5
Cc1ccc(NC(=O)c2c(C)oc3c2C2=NCCN2C=N3)cc1F,1,-5,1,17,3
COc1ccc(NC(C)=O)cc1S(=O)(=O)N(C)Cc1c(C)nn(-c2ccccc2)c1C,0,-10,2,-33*,1
COc1cccc(N(C(=O)c2snc(C(N)=O)c2N)C(C(=O)NCC2CCCO2)c2ccc(F)cc2)c1 (centres undefined),0,/,4,-2,-2
COc1ccc2ccc(OC)c(/C=N/n3cnnc3)c2c1,0,3,1,4,-2
COc1ccc(CN2C(=O)C(C)Oc3ccccc32)cc1 (centres undefined),-1,6,13,-35*,-6
Cc1cccc2sc(N(Cc3cccnc3)C(=O)CCc3ccccc3)nc12,-1,6,56*,/,12
COC(=O)CSc1nc2ccc(C)cc2[nH]1,-1,-10,3,-36*,-4
Cc1ccc(-n2nnnc2CNC(=O)C2CC(=O)N(c3ccc(F)cc3)C2)cc1C (centres undefined),-1,-3,0,1,-9
Cc1cccc(C(=O)Nc2c(C(=O)N3CCN(c4ccc(F)cc4)CC3)oc3ccccc23)c1,6,-4,2,12,-10
Oc1c(Br)cc(Br)cc1CNc1ccc(F)cc1,0,-5,3,-39*,-8
Cc1cccc(N2CCN(C(=O)c3nn(C)c4c3CSc3ccccc3-4)CC2C)c1 (centres undefined),0,-5,1,-46*,0
O=S(=O)(c1ccccc1)c1nnn2c1nc(NCc1ccc(Cl)cc1)c1sccc12,0,-5,0,-34*,28
CN1CCN(C2=Cc3ccccc3Sc3cc(F)c(Cl)cc32)CC1,1,-10,8,-70*,7
COCCn1c(/C=C/c2ccccc2)nc2ccccc21,-2,-3,-1,-34*,6
Cc1ccc(CC(=O)Nc2nccs2)cc1C,-1,-4,5,-2,32*
COc1ccc(NC(=O)C(Cc2cc(C)cc(C)c2)C(C)C(=O)O)cc1 (centres undefined),2,1,2,6,-4
O=C(NCC1CCCO1)C(c1ccncc1)N(Cc1cccs1)C(=O)CN1C(=O)c2ccccc2S1(=O)=O (centres undefined),0,7,42*,0,5
Cc1csc2nc(-c3ccc(NS(=O)(=O)c4cccc(F)c4)cc3)cn12,0,2,0,-24,-1
O=S(=O)(c1ccc(F)c(F)c1)N1CCC2(CC1)OCCO2,1,8,2,0,-1
COc1ccc(CN2CCc3cc(OC)c(OC)cc3C2)cc1O,0,-4,1,-48*,5
CC(=O)Nc1ccc(-c2ccccc2)s1,-1,-3,3,4,-1
